Source: PubChem BioAssay
The source made the active and inactive calls.

Tests used:
[1] = tested on: Human papillomavirus type 1a protein E7 (residues 44-93); assay: HPV1a E7 fragment binders on microarrays, primary screen, biochemical, small-molecule microarray, residues 44-93, 635 nm fluorescence (AID 1108); conditions: small-molecule microarray binding, fluorescence 635 nm; higher = more signal;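 further: E7 fragment applied at 1 µg/mL in TBST for 1 h at 4 C; score combines spot fluorescence with its signal to noise ratio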
[2] = modulators of HCV replicon luciferase signal, primary screen, HCV replication inhibitor project, Huh7 cells, luciferase reporter (AID 1109); conditions: 48 h, higher = more signal;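 further: huh7 hepatoma cells harbouring a luciferase neomycin HCV replicon reporter; luciferase luminescence as measure of HCV replicon replication; test concentration not given here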
[3] = target: Left-right determination factor 2 (Homo sapiens) (UniProt O00292); assay: LEFTY2 binders on small-molecule microarrays, primary screen, biochemical, small-molecule microarray, 635 nm fluorescence scan (AID 1110); conditions: LEFTY2 binding, higher = more signal
[4] = target: Calmodulin-1 (Homo sapiens) (UniProt P0DP23); assay: CALM1 binders on microarrays, EGTA buffer, profiling panel, biochemical, small-molecule microarray, Cy5-labelled CALM1 (AID 1111); conditions: Cy5-CALM1 binding fluorescence, higher = more signal;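 further: labelled calmodulin applied in Tris saline Tween buffer holding calcium plus EGTA and DTT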
[5] = target: Calmodulin-1 (Homo sapiens) (UniProt P0DP23); assay: calcium-bound CALM1 binders on microarrays, profiling panel, artefact control for SMM control-protein annotation, biochemical, small-molecule microarray, Cy5-labelled CALM1, plus calcium (AID 1112); conditions: Cy5-CALM1 binding fluorescence, higher = more signal;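 further: score merges spot fluorescence with signal to noise from triplicate slides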
[6] = small-molecule microarray binders of probe aWnt5a, primary screen, biochemical, biotinylated probe, 635/667 nm fluorescence (AID 1113); conditions: higher = more signal;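 further: score merges 667 nm fluorescence intensity with signal-to-noise per printed feature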
[7] = small-molecule microarray binders of probe aShh, primary screen, biochemical, biotinylated probe, 635/667 nm fluorescence (AID 1114); conditions: higher = more signal;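 further: probe is biotin-labelled aShh protein from a stem cell growth factor screen; measures binding of labelled protein to compounds printed on the slide; score merges feature fluorescence at 667 nm with signal-to-noise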
[8] = small-molecule microarray binders of probe aNog, primary screen, biochemical, biotinylated probe, 635/667 nm fluorescence (AID 1115); conditions: higher = more signal;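 further: probe is biotinylated aNog protein used at 0.15 µg/mL for 1 h at 4 C; z-score combines 667 nm fluorescence of each spot with its signal to noise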
[9] = target: Torsin-1A-interacting protein 1 (Homo sapiens) (UniProt Q5JTV8); assay: LAP1 binders from COS7 cell lysate, primary screen, small-molecule microarray, 635/667 nm fluorescence (AID 1116); conditions: COS7-hLAP1 lysate binding, 635 nm fluorescence, higher = more signal
[10] = target: Alpha-bungarotoxin (Bungarus multicinctus) (UniProt P60615); assay: alpha-bungarotoxin binders on microarray, profiling panel, artefact control for SMM control protein annotation, biochemical, small-molecule microarray, Alexa647 label, 635/667 nm fluorescence (AID 1117); conditions: alpha-BTX-A647 binding fluorescence, higher = more signal
Albumin (Bos taurus) = Albumin (Bos taurus) (UniProt P02769); assay: bovine serum albumin binders on microarray, profiling panel, artefact control for SMM control protein annotation, biochemical, small-molecule microarray, Alexa647 label, 635/667 nm fluorescence (AID 1118); conditions: BSA-A647 binding, fluorescence 635 nm, higher = more signal;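 further: score merges 667 nm emission intensity and signal-to-noise per printed compound spot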
[11] = small-molecule microarray binders of probe aXIP, primary screen, biochemical, NeuroSMM set, 635/667 nm fluorescence (AID 1119); conditions: higher = more signal, called active from +8 up or from −8 down;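 further: probe is the protein aXip251-270 applied at 1 µg/mL to compound-printed slides; binding of probe to printed compounds measured as 667 nm fluorescence plus signal to noise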
[12] = small-molecule binders of probe aNOTCH3, primary screen, biochemical, small-molecule microarray, 635/667 nm fluorescence (AID 1120); conditions: higher = more signal;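 further: probe is a biotin-tagged antibody raised against NOTCH3 rather than NOTCH3 protein; score merges spot fluorescence near 667 nm with spot signal to noise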
[13] = small-molecule binders of probe aNOTCH2, primary screen, biochemical, small-molecule microarray, 635/667 nm fluorescence (AID 1121); conditions: higher = more signal;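 further: score merges feature fluorescence read at 667 nm with its signal to noise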
[14] = target: Carbonic anhydrase 2 (Homo sapiens) (UniProt P00918); assay: CAII small-molecule binders, profiling panel, biochemical, small-molecule microarray, Alexa647-labelled CAII (AID 1122); conditions: CAII-A647 binding fluorescence, higher = more signal
[15] = COS7 lysate on small-molecule microarray, probe aHis, 635 nm (AID 1123); conditions: COS7 cell lysate, fluorescence, higher = more signal;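 further: z-score combines 667nm fluorescence intensity with signal-to-noise per printed compound spot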
[16] = compound binding in COS7 lysate, probe aLAP1, primary screen, cell lysate, small-molecule microarray (AID 1124); conditions: probe aLAP1, fluorescence, higher = more signal;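 further: lysate comes from COS7 cells expressing LAP1 and is applied at 0.3 µg/mL; score merges spot fluorescence near 667 nm with signal-to-noise over triplicate slides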
Sam68 (KHDRBS1) = assay: Sam68 small-molecule binders, primary screen, biochemical, small-molecule microarray, 635 nm fluorescence (AID 1125); conditions: small-molecule microarray binding, higher = more signal;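 further: score merges 667 nm channel intensity with signal to noise over triplicate slides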
[17] = tested on: Chordin-like protein 2 (CHRDL2); assay: CHRDL2 small-molecule binders, primary screen, biochemical, small-molecule microarray, 635 nm fluorescence (AID 1126); conditions: small-molecule microarray binding, fluorescence 635 nm; higher = more signal;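 further: printed compound slides probed with Chrdl2 protein at 4 µg/mL for 1 h at 4 C; score merges 667 nm emission intensity with signal to noise over three replicate slides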
[18] = target: Concanavalin-A (Canavalia ensiformis) (UniProt P02866); assay: ConA small-molecule binders, primary screen, artefact control for SMM control protein annotation, biochemical, small-molecule microarray, Alexa647 label, 635 nm (AID 1127); conditions: ConA-A647 binding fluorescence, higher = more signal;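 further: z combines 667 nm emission intensity with signal-to-noise across three replicate slides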
Sequence of Concanavalin-A (Canavalia ensiformis) (P02866 whole entry, looked up): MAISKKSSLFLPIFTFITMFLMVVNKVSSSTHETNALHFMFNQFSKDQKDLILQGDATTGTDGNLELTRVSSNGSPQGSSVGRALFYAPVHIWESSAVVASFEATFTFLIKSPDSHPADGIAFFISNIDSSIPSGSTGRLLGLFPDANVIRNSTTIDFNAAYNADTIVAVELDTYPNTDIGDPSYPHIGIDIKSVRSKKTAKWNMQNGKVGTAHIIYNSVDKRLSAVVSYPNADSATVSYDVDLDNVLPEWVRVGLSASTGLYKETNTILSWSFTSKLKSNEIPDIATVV

Sequence of Albumin (Bos taurus) (P02769 whole entry, looked up): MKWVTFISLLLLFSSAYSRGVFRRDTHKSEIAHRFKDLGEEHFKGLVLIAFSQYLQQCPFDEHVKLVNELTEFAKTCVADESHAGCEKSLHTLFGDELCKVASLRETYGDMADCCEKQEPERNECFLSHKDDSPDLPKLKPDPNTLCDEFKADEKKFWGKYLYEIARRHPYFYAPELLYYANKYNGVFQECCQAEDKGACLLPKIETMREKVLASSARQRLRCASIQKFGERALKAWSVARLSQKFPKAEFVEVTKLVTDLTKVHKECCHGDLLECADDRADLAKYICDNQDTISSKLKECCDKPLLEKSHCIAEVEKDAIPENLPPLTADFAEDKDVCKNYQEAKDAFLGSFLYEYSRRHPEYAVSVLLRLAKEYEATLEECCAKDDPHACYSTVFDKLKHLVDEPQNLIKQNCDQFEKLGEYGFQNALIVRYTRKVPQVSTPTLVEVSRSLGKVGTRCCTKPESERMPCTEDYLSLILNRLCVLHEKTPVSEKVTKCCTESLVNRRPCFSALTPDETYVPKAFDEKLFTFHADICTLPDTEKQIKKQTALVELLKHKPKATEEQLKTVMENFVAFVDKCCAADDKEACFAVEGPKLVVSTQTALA
Sequence of Torsin-1A-interacting protein 1 (Homo sapiens) (Q5JTV8 whole entry, looked up): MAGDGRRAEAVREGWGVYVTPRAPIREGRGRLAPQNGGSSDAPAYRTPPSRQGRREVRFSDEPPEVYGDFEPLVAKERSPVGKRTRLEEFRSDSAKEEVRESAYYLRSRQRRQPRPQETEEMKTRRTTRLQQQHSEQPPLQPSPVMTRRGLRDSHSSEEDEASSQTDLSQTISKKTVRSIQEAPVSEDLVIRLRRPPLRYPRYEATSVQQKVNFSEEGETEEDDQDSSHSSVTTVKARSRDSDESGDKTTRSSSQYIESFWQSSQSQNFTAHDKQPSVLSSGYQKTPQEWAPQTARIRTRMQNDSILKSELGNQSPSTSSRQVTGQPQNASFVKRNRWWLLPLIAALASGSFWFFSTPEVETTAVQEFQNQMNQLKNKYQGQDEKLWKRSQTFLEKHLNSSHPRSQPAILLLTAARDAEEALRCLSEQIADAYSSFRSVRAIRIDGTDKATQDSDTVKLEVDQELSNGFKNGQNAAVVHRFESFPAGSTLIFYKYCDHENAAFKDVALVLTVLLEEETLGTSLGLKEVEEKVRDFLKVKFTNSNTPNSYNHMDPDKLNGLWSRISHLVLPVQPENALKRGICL
Sequence of Left-right determination factor 2 (Homo sapiens) (O00292 whole entry, looked up): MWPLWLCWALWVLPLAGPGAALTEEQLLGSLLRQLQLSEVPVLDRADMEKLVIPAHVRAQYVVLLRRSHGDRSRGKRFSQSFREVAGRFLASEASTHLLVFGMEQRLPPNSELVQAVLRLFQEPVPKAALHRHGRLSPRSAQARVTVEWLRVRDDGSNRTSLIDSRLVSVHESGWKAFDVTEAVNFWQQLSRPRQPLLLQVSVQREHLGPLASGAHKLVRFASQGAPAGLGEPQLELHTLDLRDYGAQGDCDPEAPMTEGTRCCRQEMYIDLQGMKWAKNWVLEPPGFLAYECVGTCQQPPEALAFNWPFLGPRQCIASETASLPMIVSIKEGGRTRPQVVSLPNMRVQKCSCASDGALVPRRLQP
Sequence of Alpha-bungarotoxin (Bungarus multicinctus) (P60615 whole entry, looked up): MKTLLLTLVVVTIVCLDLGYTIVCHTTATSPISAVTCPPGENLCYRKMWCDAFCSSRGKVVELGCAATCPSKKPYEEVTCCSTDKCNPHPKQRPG

SMILES | composite z-score [1] | z-score [2] | composite z-score [3] | composite z-score [4] | composite z-score [5] | composite z-score [6] | composite z-score [7] | composite z-score [8] | composite z-score [9] | composite z-score [10] | composite z-score (Albumin (Bos taurus)) | composite Z-score [11] | composite z-score [12] | composite z-score [13] | composite z-score [14] | composite z-score [15] | composite z-score [16] | composite z-score (Sam68 (KHDRBS1)) | composite z-score [17] | composite z-score [18]
C[N+](C)(C)CCCCCCNC(=O)[C@@H]1C[C@@H]2C(=O)N[C@@H](Cc3ccccc3)C(=O)N2[C@@H]1c1ccc(O)cc1 | 1.32 | 0.389 | 1.27 | -0.193 | -0.927 | -0.0236 | -0.156 | 0.0498 | 1.41 | 1.54 | 0.454 | 0.609 (inactive) | 0.325 | -0.126 | 0.524 | 0.955 | 0.385 | 1.29 | 1.39 | 1.12
Cc1ccccc1C(O)C1C=CC2C(=O)N(c3ccccc3)C(=O)C2N1Nc1ccccc1F (stereo not given) | 1.34 | 1.97 | -0.0612 | 2.36 | 0.789 | 0.156 | 0.232 | 1.81 | 1.78 | 1.83 | 1.03 | 0.805 (inactive) | 0.195 | 0.161 | 0.77 | 3.01 | -0.0703 | 1.23 | -0.52 | 1.09
CC(C)=CCN(C(=O)C#Cc1ccccc1)[C@H](CO)c1ccccc1 | 1.16 | -4.92 | 0.379 | -0.557 | -0.56 | -0.0346 | -0.16 | -0.302 | 0.58 | 0.14 | -0.105 | -0.0102 (inactive) | 0.0259 | -0.0883 | -0.0216 | 0.506 | 0.0602 | 0.798 | 0.902 | 0.101
CCOC(=O)C[C@H]1[C@H](OC(=O)c2ccc(-c3ccccc3)cc2)[C@@H](NC(=O)CC(C)C)c2cc(OCCCO)ccc2N1C(=O)Cc1ccc(OC)cc1 | 0.157 | -1.84 | 0.141 | 1.05 | 0.335 | -0.0523 | -0.2 | -0.126 | 0.418 | 0.446 | 0.593 | -0.244 (inactive) | 0.0582 | 0.0426 | -0.0667 | 0.179 | 0.39 | 0.309 | -0.213 | -0.286
CCOC(=O)C1=CC[C@@H](c2ccccc2Cl)N(S(=O)(=O)c2ccc(C)cc2)[C@H]1c1cccc(OC)c1 | 0.414 | -0.587 | -0.0038 | 0.107 | 0.369 | 0.0382 | 0.123 | 0.216 | 0.111 | 0.253 | 0.453 | -0.161 (inactive) | -0.014 | -0.115 | 0.304 | 0.878 | -0.151 | 0.371 | -0.0126 | 0.577
CC(C)C[C@H]1NC(=O)[C@H](Cc2ccccc2)NC(=O)[C@@]23C(=O)N[C@@H](Cc4ccccc4)C2[C@H](C)[C@@]2(C)O[C@H]2C3/C=C/C/C=C\CNC1=O (stereo not given in full) | -0.361 | -2.09 | 0.431 | -0.128 | 0.263 | -0.096 | -0.214 | 0.3 | 0.765 | 0.93 | -0.235 | 0.63 (inactive) | -0.0077 | -0.153 | 0.535 | 1.14 | 0.495 | 1.3 | 0.937 | 0.738
